The values that follow come from ChEMBL document CHEMBL3988442, “University of Dundee, Small-Polar-MMV Screening Library” (2021).

Molecules are shown by their SMILES.

In the test the target is T1, Arginase-2, mitochondrial (Homo sapiens) (UniProt P78540).
T1 sequence (whole entry): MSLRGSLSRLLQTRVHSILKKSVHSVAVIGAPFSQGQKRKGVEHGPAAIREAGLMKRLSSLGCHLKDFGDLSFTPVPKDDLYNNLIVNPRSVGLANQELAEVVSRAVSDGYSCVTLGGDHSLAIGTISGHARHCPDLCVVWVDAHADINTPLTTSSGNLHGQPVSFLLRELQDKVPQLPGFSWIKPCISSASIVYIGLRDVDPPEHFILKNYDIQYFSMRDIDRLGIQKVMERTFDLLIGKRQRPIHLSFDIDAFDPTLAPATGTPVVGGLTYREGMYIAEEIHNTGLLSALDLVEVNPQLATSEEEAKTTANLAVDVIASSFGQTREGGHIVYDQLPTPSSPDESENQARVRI
The test can be described thus: in vitro enzyme assay to detect the production of urea directly proportional to the activity of Arginase II. The note with it: 30 µM. Type of test: functional. Also on record: scale not given: in the data most compounds retested in dose-response had high values.
As to `FC(F)(F)C1CCc2nnc(CNCc3cccs3)n2C1` (centres undefined), the Percent Effect was 2.7%. For `O=C(NC1CC1)[C@@H]1CCO[C@@H]2CCN(CCc3ccccc3)C[C@@H]21`, the Percent Effect stood at 10.3%.

On to `CC1=Nc2c(c(=O)[nH]n2C2CCCCC2)C(c2cccnc2)S1` (centres undefined), for which the Percent Effect was found to be 2.7%. As to `O=c1[nH]c2c(c(=O)n1C1CCCCC1)CCC2NCc1ccccc1` (centres undefined), the Percent Effect came out at 9.19%. The same measure for `CCOc1cccc(C(=O)N(CCC#N)Cc2ccccn2)c1`: 13.5%; for `O=C(NCc1ccncc1)N(Cc1ccc(F)cc1F)C1CC1`: 3.78%. As to `Cc1ccc([C@@H]2CN(S(=O)(=O)N3CCC(C)CC3)C[C@H]2N(C)C)cc1`, the Percent Effect was 7.03%. Turning to `CN1CCC(c2cncc(-c3cccc(Cl)c3)n2)CC1`, the Percent Effect turned out to be 4.87%.

With `CCC(C(=O)NCc1cccnc1)N(c1cccc(C)c1)S(C)(=O)=O` (centres undefined), the Percent Effect is -0.54%. The result for `Cc1nc(NCC2CC2)nc2c1COCC21CCN(CC(=O)N(C)C)C1` (centres undefined) reads 4.87%. Take `CN(Cc1ccco1)[C@@H]1CN(CC2CCOCC2)[C@@H]2CCCO[C@H]12`: the Percent Effect was 4.87%. The same measure for `O=C([C@@H]1CCO[C@@H]2CCN(CCc3ccccc3)C[C@@H]21)N1CCCC1`: 11.3%; for `COc1ccc(C)cc1C(C(=O)O)N1CCN(Cc2ccccn2)CC1` (centres undefined): 4.87%. On to `CC(C)C(NC(=O)Cn1nc2c(cc1=O)CCCC2)C(=O)O` (centres undefined), for which the Percent Effect was determined as 7.03%. On to `Cc1cc(C)cc(OCC(O)CN2CCN(c3nccs3)CC2)c1` (centres undefined), for which the Percent Effect came out at 4.87%. The same measure for `Cc1ccc(CNCc2nnc3n2CC(C(F)(F)F)CC3)o1` (centres undefined): -7.03%; for `CCn1c(NCc2ccccc2)nc2c(C)nn(C)c2c1=O`: 8.11%; for `OCCN1CCC(c2cncc(-c3cccc(Cl)c3)n2)CC1`: -3.78%.

For `CN(Cc1ccco1)[C@@H]1CN(Cc2nccn2C)[C@@H]2CCCO[C@H]12`, the Percent Effect was determined as 11.3%. The same measure for `CCCn1c(NCCc2ccccc2)nc2c(C)nn(C)c2c1=O`: 1.62%; for `CCc1nc(C)c(C(=O)NCC2COc3cc(OC)ccc3C2)o1` (centres undefined): 5.95%; for `COc1ccc2c(c1)OCC(CNC(=O)c1cc(C(C)C)on1)C2` (centres undefined): 2.7%. The same measure for `COCCN1CCC(c2cncc(-c3cccc(Cl)c3)n2)CC1`: 5.95%; for `COc1ccc2c(c1)OCC(CNC(=O)NC(C)(C)C)C2` (centres undefined): 5.95%.

In the case of `CNC(=O)[C@H]1C[C@@H]2CN(C(=O)c3ccsc3)C[C@@H]2N1S(C)(=O)=O`, the Percent Effect was found to be 8.11%. In the case of `CCC(C(=O)NCc1ccncc1)N(c1ccc(F)cc1)S(C)(=O)=O` (centres undefined), the Percent Effect is 8.11%. With `OC(COc1ccccc1)CN1CCN(c2nccs2)CC1` (centres undefined), the Percent Effect turned out to be 4.87%.

With `Cn1cc(CN2C[C@@H]3COC[C@]3(C(=O)NCCc3ccccc3)C2)cn1`, the Percent Effect is 12.4%. The result for `COCC(=O)N1CCC(c2cncc(-c3cccc(F)c3)n2)CC1` reads -5.95%; that for `CCCS(=O)(=O)N1C[C@H](N(C)Cc2ccco2)[C@@H]2OCCC[C@@H]21`, 11.3%. The same measure for `Cc1cccc(-c2nc(CN3CC(n4nc(C)cc4C)C3)no2)c1`: 5.95%; for `NS(=O)(=O)CCNC(=O)c1cc(Br)c2c(c1)OCCO2`: 8.11%. The same measure for `COc1ccccc1Oc1ncccc1CNC(=O)C(O)C(F)(F)F` (centres undefined): 3.78%; for `CC(=O)N[C@@H](C)C(=O)NCc1cccnc1Oc1ccccc1F`: 2.7%; for `O=c1[nH]c2c(c(=O)n1C1CCCCC1)CCC2Nc1ccc(Cl)cc1` (centres undefined): -2.7%. For the compound `CC1=Nc2c(c(=O)[nH]n2C2CCOCC2)C(c2cccc(O)c2)S1` (centres undefined), the Percent Effect worked out at 2.7%. The same measure for `Fc1ccc(CNCc2nnc3n2CC(C(F)(F)F)CC3)c(F)c1` (centres undefined): 8.11%. The same measure for `CCN1CCC(NC(=O)c2ccc(F)cc2I)CC1`: -1.62%; for `O=C(O)C1CCN(C(=O)Cn2ccc3c(Cl)cccc32)CC1`: 10.3%.
